From PubChem BioAssay
DAX1 inh-1 = DAX1 (NR0B1) inhibitors on StAR promoter, primary screen, cell-based, luminescence, SF-1 (NR5A1), full-length DAX-1; HEK293T StAR-luciferase reporter, SF-1/DAX-1 repression relief; inhibition, % at 6.8 µM; 370,000 compounds, 1.1% hits; AID 652010, 2013;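 active means inhibition above the mean over all tested compounds plus 3 SD, cut at about 3.6% in these data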;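 further: higher inhibition means more luminescence from relief of DAX-1 repression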
DAX1 inh-2 = DAX1 (NR0B1) inhibitors, primary screen, cell-based, HEK293, Gal4-DAX1, luciferase luminescence; 340,000 compounds, 0.99% hits; Nuclear receptor subfamily 0 group B member 1 (Homo sapiens), P51843; AID 504766, 2011; HEK293 Gal4-DAX1 luciferase reporter; inhibition, % at 6.75 µM;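 active means inhibition above the mean over all tested compounds plus 3 SD, cut at about 4.2% in these data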;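 further: inhibition shows as a rise in luminescence from relieved DAX1 repression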
Target sequence (P51843 207-470 limits assumed): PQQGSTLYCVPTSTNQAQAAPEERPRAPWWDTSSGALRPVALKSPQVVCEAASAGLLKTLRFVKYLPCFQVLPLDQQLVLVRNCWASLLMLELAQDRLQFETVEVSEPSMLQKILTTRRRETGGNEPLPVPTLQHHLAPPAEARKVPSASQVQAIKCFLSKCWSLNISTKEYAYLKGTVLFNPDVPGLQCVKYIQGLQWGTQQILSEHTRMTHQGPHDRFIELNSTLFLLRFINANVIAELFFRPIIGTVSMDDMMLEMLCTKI
ssDAF12 agonist = S. stercoralis DAF-12 nuclear receptor activators, primary screen, cell-based, luminescence, HEK293, GRIP1 co-expression, lit1-tk-luc; activation, % at 6.8 µM; HEK293 ssDAF-12/GRIP1 lit1-tk-luc reporter; % of 3 µM dafachronic acid response; 370,000 compounds, 1% hits; Nuclear hormone receptor DAF-12 (Strongyloides stercoralis);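 active means activation above the mean over all tested compounds plus 3 SD, cut at about 0.9% in these data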
hgDAF12 agonist = H. glycines DAF-12 receptor agonists, primary screen, cell-based, luminescence, HEK293, GAL4 fusion, UAS-luciferase; activation, % at 6.8 µM; Nuclear hormone receptor DAF-12 (Heterodera glycines), GAL4 fusion; 370,000 compounds, 1.8% hits; HEK293 GAL4-hgDAF12 UAS-luciferase reporter, agonist luminescence; normalized to butyrate control;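 active means activation above a cutoff set at the mean of all screened compounds plus 3 SD, cut at about 10% in these data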
hcDAF-12 act = H. contortus DAF-12 nuclear receptor activators, primary screen, cell-based, luminescence, HEK293, lit1-tk-luc reporter; HEK293 hcDAF-12 lit1-tk-luc reporter; 0% DMSO, 100% Δ7-dafachronic acid; activation, % at 6.8 µM; 370,000 compounds, 1.4% hits; AID 652067, 2013;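 active means activation above the mean of all tested compounds plus 3 SD, cut at about 5.5% in these data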
Hits are given with their value; n = inactive; x = not tested or not shown. Rows were chosen to be rich in hits. Some 4.1% of all compounds tested hit in one or more screens of this group.

SMILES | DAX1 inh-1 | DAX1 inh-2 | ssDAF12 agonist | hgDAF12 agonist | hcDAF-12 act
COC(=O)C1=C(C)N(Cc2ccccc2C(F)(F)F)C(=NCc2ccc3c(c2)OCO3)NC1CCc1ccccc1 (centres undefined) | n | x | n | n | n
CC1(C)Cc2cccc(OCC(=O)NCCc3ccc(S(N)(=O)=O)cc3)c2O1 | n | n | n | n | n
COc1ccc(CN2C(=O)COc3ccccc3C2c2nc3ccccc3[nH]2)cc1 (centres undefined) | n | x | n | n | n
O=C(O)C1CCN(C(=O)CSc2nc3ccccc3s2)CC1 | n | n | n | n | n
CCCC(=O)OCC(=O)Nc1ccc(N=Nc2ccccc2)cc1 | n | n | n | 11.3 | 5.7
CCOC(=O)C1=C(C)NC(C)=C(C(=O)OCC)C1/C=C/c1ccccc1OC | n | 6.4 | n | n | n
Cc1ccc(Nc2nc(CSc3nnnn3C)cs2)cc1 | n | n | n | 11 | n
O=C(NC(=S)Nc1ccc(N2CCCCC2)cc1)c1cccs1 | n | n | n | 12 | n
CC(C)C[C@H]1CNC(=O)C(=O)N1CC1CCN(CC2CCC(C(C)(C)C)CC2)CC1 (some centres undefined) | 4.1 | n | n | n | n
Cc1nc(N2CCN(C(=O)C3CC3)CC2)c2c3c(sc2n1)CC(C)CC3 (centres undefined) | x | x | n | n | n
c1ccc2sc(N3CCOCC3)nc2c1 | n | n | n | n | n
N#CCOc1nc(N2CCOCC2)nc(N2CCOCC2)n1 | n | 6.0 | n | n | n
Oc1ccc(Cl)cc1CNCC1CCCO1 (centres undefined) | n | n | n | n | n
CCOC(=O)[C@]12CCCC=C1N(Cc1cccc3ccccc13)C(=O)[C@H](CC(=O)NCCc1ccccc1OC)C2 | n | x | n | n | n
Cc1cc2c(c(=O)o1)[C@@]1(C(=O)N(C)c3cc(Br)ccc31)C1=C(CCCC1=O)O2 | n | x | n | n | n
CCn1c(=O)cc(OCC(=O)O)c2ccccc21 | n | n | n | n | n
COC(=O)C1=C(C)N(C)C(=NCc2ccccc2)NC1c1ccccc1 (centres undefined) | n | x | n | n | n
CC(NC(=O)CSc1ccc(S(=O)(=O)N2CCOCC2)cn1)c1ccc(Cl)cc1Cl (centres undefined) | n | n | n | n | n
N#C/C(=C(/O)CCl)c1nc(-c2ccccc2)cs1 | n | n | 1.3 | n | n
COC(=O)[C@]12C[C@H](CC(=O)NCc3ccccc3)C(=O)N(CCc3ccc(OC)c(OC)c3)C1=C[C@H](C1CCCC1)O[C@@H]2C | n | x | n | n | n
C=CCN1C(=O)[C@H](CC(=O)NCC23CC4CC(CC(C4)C2)C3)[C@@]2(C(=O)OC)CCCCC=C12 | n | x | n | n | n
CCn1cnc2cc(NC(=O)c3cccs3)ccc21 | 3.9 | n | n | n | n
COCCNC(=O)CSc1ccccc1C(=O)NCC1CCCCC1 | n | 6.6 | n | n | n
CCc1cccc(C)c1NC(=O)CSc1n[nH]c(N)n1 | 4.2 | n | n | n | n
CCCNC(=O)C1(C)CCCN(Cc2ccccc2N(C)C)C1 (centres undefined) | n | x | n | n | n
SMILES | DAX1 inh-1 | DAX1 inh-2 | ssDAF12 agonist | hgDAF12 agonist | hcDAF-12 act
Cc1ccc(Sc2ccc(CO)cc2[N+](=O)[O-])cc1 | n | n | 11 | n | n
CCCN1CCN(CCCNC(=O)c2cc3c(=O)n(C)c4ccccc4c3n2C)CC1 | n | 8.4 | n | n | n
C/C(=N\NC(=O)c1ccn(C)n1)c1ccc(NC(=O)C2CCCC2)cc1 | n | 6.6 | n | n | n
Clc1ccc(/C=C\c2nccc3c2[nH]c2ccccc23)cc1 | n | n | n | n | 5.7
CN1N=C(/C=C/c2ccccc2)CCC1=O | n | n | n | n | n
CCN(CC)CCNC(=O)CNC(=O)c1nn(-c2ccc(OC)c(OC)c2)c(=O)c2ccccc12 | n | 4.9 | n | n | n
COc1ccc(OC)c2sc(N3CCc4ccccc4C3)nc12 | n | n | n | n | n
CCOC(=O)c1ccc(N2N=C(C)/C(=C/C=C/c3ccco3)C2=O)cc1 | n | n | n | n | n
COC(=O)C1=C(C)N(Cc2ccccc2C(F)(F)F)C(=NCc2ccccc2)NC1c1cccc(C(F)(F)F)c1 (centres undefined) | n | x | n | n | n
Clc1ccc(CONc2ncnc3nonc23)c(Cl)c1 | n | n | n | 11.2 | n
O=C(NC1CCCC1)C1(C(=O)C2CC2)CC(c2ccccn2)=NO1 (centres undefined) | n | x | n | n | n
O=C(Nc1cccc([N+](=O)[O-])c1)C(=O)N1CCCCC1 | n | n | n | 13.1 | n
CC(=O)NNC(=O)c1[nH]c2ccc(Cl)cc2c1-c1ccccc1 | n | 5.0 | n | n | n
Cc1csc(NC(=O)Cn2nc(C)c([N+](=O)[O-])c2C)n1 | n | n | 2.9 | n | n
O=S(=O)(Nc1cccc2ccccc12)c1cccs1 | n | n | n | n | 6.1
CC(=O)NCc1ccc(-c2csc(-c3cccs3)n2)cc1 | n | n | n | 12 | n
Cc1ccc(N(CC(=O)Nc2ccc(-c3nc4ccc(C)cc4s3)cc2)S(C)(=O)=O)cc1 | 4.4 | n | 0.9 | 12 | n
CC(C)=CC(=O)OCc1cc([N+](=O)[O-])cc2c1OCOC2 | 3.8 | n | 1.0 | 10.6 | n
O=C(NCc1c(F)cccc1F)C1C2C=CC3(CN(Cc4ccccc4)C(=O)C13)O2 (centres undefined) | n | x | n | n | n
CCC(C)[C@H](NC(=O)N1CC(=O)Nc2ccccc21)C(=O)N[C@@H](Cc1c[nH]c2ccccc12)C(=O)O (some centres undefined) | n | n | n | n | 5.9
O=C(O)c1ccccc1C(=O)c1ccc(N2CCOCC2)c([N+](=O)[O-])c1 | n | n | 1.1 | n | n
COC(=O)c1ccc(C)c(NC(=O)CN(c2cc(OC)ccc2OC)S(C)(=O)=O)c1 | 4.2 | n | n | n | n
CC1CC(=O)c2cnc(NCc3ccco3)nc2C1 (centres undefined) | n | n | n | n | n
CC(On1nnc2ccc(S(=O)(=O)N3CCOCC3)cc21)C(=O)Nc1ccccc1F (centres undefined) | n | 5.0 | n | n | n
O=C(CSc1ccccc1)NCCc1ccccc1 | n | 5.6 | n | n | n
CCN(C[C@@H]1[C@@H](c2ccccc2)[C@H](CO)N1S(C)(=O)=O)C(=O)C1CCC1 | n | x | n | n | n
O=C(COc1ccc(Br)cc1)N/N=C1\SCC(=O)N1c1ccc(F)cc1 | n | n | n | n | n
COc1ccc(/C=N/N(C(C)=O)c2nc(-c3ccc(C)cc3)cs2)cc1 | n | n | n | n | n
